As usually defined, the AC50 is the concentration giving half of the maximal activity seen.

SMILES strings stand for the structures. Values joined by “and” are separate entries in the source; they are usually repeats but may differ in a detail not shown here. Equal entries are not always repeated. Some compounds were tested as several samples or in several runs, with calls that do not always agree. Active and inactive are the calls of the source. Rule for the calls: active = hit-call score of the fitted dose curve at least 0.9, where 1 is the maximum; inactive = score below 0.9.

Assay [1] in a line: APR_HepG2_CellLoss_72hr: Apredica 72-hour HepG2 Assay for Cell Loss (AID 2282915). To be noted: high-content imaging. The method, boiled down: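 Cell number comes from Hoechst 33342-labelled nuclei, imaged at 20x after 3.7% formaldehyde fixation. Dosing was 0.39–200 uM, ten concentrations in duplicate, 0.5% DMSO final, for 72 h. Bidirectional fit relative to DMSO baseline.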

Assay [2] can be described thus: APR_HepG2_P-H2AX_72hr: Apredica 72-hour HepG2 Assay for H2AX Phosphorylation (AID 2282916).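 Note: phospho-histone H2A.x immunostain intensity per cell marking DNA damage.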 Particulars: imaging, actives raise or lower the signal. The method, boiled down: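 HepG2; cpd 0.39–200 uM ×10 conc, duplicates; 0.5% DMSO; 72 hr. Fix 3.7% formaldehyde 30 min RT, 0.5% Triton X-100 10 min. Anti-phospho-H2A.x 1:200 + Hoechst 2 ug/mL, 60 min RT; ArrayScan imaging.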

The nature of assay [3]: APR_HepG2_MitoMembPot_72hr: Apredica 72-hour HepG2 Assay for Mitochondrial Membrane Potential (AID 2282917). To be noted: imaging, actives raise or lower the signal. The method, boiled down:
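Membrane potential read by MitoTracker Red CMXRos (250 nM, 30 min, pre-fixation) fluorescence imaging of HepG2 after 72 hr exposure. Ten concentrations, 0.39–200 uM, duplicate wells, 0.5% DMSO; fitted in both directions against DMSO baseline.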

The nature of assay [4]: APR_HepG2_MitoticArrest_72hr: Apredica 72-hour HepG2 Assay for Mitotic Arrest (AID 2282918). Particulars: high-content imaging, actives raise or lower the signal. The method, boiled down:
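High-content imaging of fixed human HepG2 cells after 72 h compound exposure (0.39–200 uM, duplicates, 0.5% DMSO); mitotic arrest scored from phospho-histone H3 and nuclear Hoechst staining relative to DMSO.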

A short description of assay [5]: APR_HepG2_MicrotubuleCSK_72hr: Apredica 72-hour HepG2 Assay for Microtubule CSK Stabilty (AID 2282919). To be noted: HepG2 microtubule cytoskeleton, high-content imaging, actives raise or lower the signal. The method, boiled down: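 Read-out is tubulin fluorescence intensity from high-content imaging of HepG2 cells, with nuclei identified by Hoechst 33342. Treatment lasts 72 h at 0.39–200 uM, and curves are fitted bidirectionally against the DMSO negative control.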

Assay [6] is described as follows: APR_HepG2_P-H2AX_24hr: Apredica 24-hour HepG2 Assay for H2AX Phosphorylation (AID 2282920). Particulars: high-content imaging, actives raise or lower the signal. The method, boiled down:
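High-content imaging of phospho-histone H2A.x immunofluorescence, nuclei counterstained with Hoechst 33342, in fixed HepG2 cells. Compounds ran 0.39–200 uM in duplicate for 24 h, final DMSO 0.5%. Signal change fitted both directions against DMSO.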

A short description of assay [7]: APR_HepG2_StressKinase_72hr: Apredica 72-hour HepG2 Assay for Stress Kinase (AID 2282921). Particulars: HepG2 stress kinase (phospho-c-Jun) imaging, actives raise or lower the signal. The method, boiled down:
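Dose 0.39–200 uM (10 pts, duplicate), 0.5% DMSO; 72 h; fix 3.7% formaldehyde 30 min RT; Triton permeabilize; anti-phospho-c-Jun/Cy3 + Hoechst 60 min RT; image 20x; fit gain/loss vs DMSO.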

Assay [8] in a line: APR_HepG2_StressKinase_24hr: Apredica 24-hour HepG2 Assay for Stress Kinase (AID 2282922). To be noted: HepG2 stress kinase (phospho-c-Jun) imaging, actives raise or lower the signal. The method, boiled down: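 HepG2, 24 hr dosing, 0.39–200 uM in duplicate, 0.5% DMSO; formaldehyde fix (3.7%), 0.5% Triton X-100; anti-phospho-c-Jun + Cy3 secondary, Hoechst counterstain; ArrayScan imaging; bidirectional curve fit vs DMSO baseline.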

A short description of assay [9]: APR_HepG2_p53Act_72hr: Apredica 72-hour HepG2 Assay for p53 Activation (AID 2282923).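 Note: average cellular p53 protein immunofluorescence intensity in HepG2 cells.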 To be noted: high-content imaging, actives raise or lower the signal. The method, boiled down: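 10-pt conc. 0.39–200 uM, duplicate, 0.5% DMSO; 72 hr exposure; 3.7% formaldehyde fix, 0.5% Triton perm; sheep anti-p53/Cy5 + Hoechst; ArrayScan 20x, 6 images/well; gain/loss fit vs DMSO.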

Assay [10] can be described thus: APR_HepG2_MitoMass_72hr: Apredica 72-hour HepG2 Assay for Mitochondrial Mass (AID 2282924).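 Note: MitoTracker Red CMXRos stain intensity per cell imaged as mitochondrial mass.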 To be noted: high-content imaging, actives raise or lower the signal. The method, boiled down: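 HepG2, 72 hr cmpd, 10 conc 0.39–200 uM in dup, DMSO 0.5% v/v. MitoTracker Red CMXRos 250 nM 30 min pre-fix; formaldehyde 3.7% fix 30 min RT. HCS imaging, gain/loss fit vs DMSO.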

In the case of `COc1nc(C)nc(NC(=O)NS(=O)(=O)c2ccccc2CCC(F)(F)F)n1`, the result in assay [1], in assay [2], in [3], in assay [4], in [5] and in [6] was inactive. Moreover, the molecule was classed as inactive in assay [7], in assay [8], in [9] and in assay [10].

As to `CS/C(C)=N/OC(=O)N(C)SN(C)C(=O)O/N=C(\C)SC`, the result in assay [1], in [2], in [3], in assay [4], in assay [5] and in [6] was inactive. Further, the molecule was called inactive in assay [7], in assay [8], in assay [9] and in assay [10].

For `CCOC(=O)C(Cl)Cc1cc(-n2nc(C)n(C(F)F)c2=O)c(F)cc1Cl` (centres undefined), the outcome in assay [1], in assay [2], in [3], in assay [4], in assay [5] and in assay [6] was inactive. Also, the molecule was classed as inactive in [7], in assay [8], in assay [9] and in assay [10].

Take `CCCC1COC(Cn2cncn2)(c2ccc(Cl)cc2Cl)O1` (centres undefined): the results for the AC50 in [1] and in assay [5] were 76 µM (active) and 77.7 µM (active), respectively. The result in [2], in assay [3], in assay [4], in assay [6], in assay [7] and in assay [8] was inactive. For the same molecule, the molecule was called inactive in assay [9] and in assay [10].

For `CCCCNC(=O)OCC#CI`, the concentration at half-maximal activity (AC50) in assay [1] is 1.45 µM (active) and 7.9 µM (active); in assay [4], 9.07 µM (active); in assay [5], 18 µM (active); in [10], 5.54 µM (active). Further, the molecule was classed as inactive in assay [2], in assay [3], in [4], in assay [5], in [6] and in assay [7]. The molecule was called inactive in assay [8], in assay [9] and in [10].

As to `CCCCOC(=O)c1ccccc1C(=O)OCCCC`, the result in [1], in assay [2], in assay [3], in [4], in assay [5] and in [6] was inactive. The call in assay [7], in assay [8], in assay [9] and in assay [10] was inactive.

On to `CC1=C(C(=O)Nc2ccccc2)SCCO1`, for which the molecule was classed as inactive in [1], in assay [2], in assay [3], in assay [4], in assay [5] and in assay [6]. Further, the molecule was called inactive in [7], in assay [8], in assay [9] and in assay [10].

Regarding `COc1nc(C)nc(NC(=O)NS(=O)(=O)c2ccccc2Cl)n1`, the call in assay [1], in assay [2], in assay [3], in assay [4], in assay [5] and in [6] was inactive. Moreover, the result in [7], in assay [8], in assay [9] and in [10] was inactive.

As to `CC(Oc1ccc(Cl)cc1Cl)C(=O)O` (centres undefined), the result in assay [1], in assay [2], in [3], in [4], in assay [5] and in assay [6] was inactive. For the same molecule, the molecule was called inactive in assay [7], in assay [8], in assay [9] and in assay [10].

Turning to `CC(C)C1(C)N=C(c2nc3ccccc3cc2C(=O)O)NC1=O` (centres undefined), the call in [1], in assay [2], in [3], in assay [4], in assay [5] and in assay [6] was inactive. Besides, the call in [7], in [8], in assay [9] and in [10] was inactive.

Turning to `COP(N)(=O)SC` (centres undefined), the call in assay [1], in assay [2], in assay [3], in assay [4], in [5] and in assay [6] was inactive. For the same molecule, the molecule was classed as inactive in assay [7], in [8], in [9] and in assay [10].

As for `O=C(O)COc1nc(Cl)c(Cl)cc1Cl`, the result in [1], in assay [2], in assay [3], in assay [4], in assay [5] and in assay [6] was inactive. Moreover, the molecule was called inactive in [7], in assay [8], in assay [9] and in [10].

In the case of `O=C(O)c1nc(Cl)ccc1Cl`, the molecule was classed as inactive in assay [1], in assay [2], in assay [3], in assay [4], in assay [5] and in [6]. The molecule was classed as inactive in assay [7], in assay [8], in assay [9] and in [10].

Regarding `CCNc1nc(Cl)nc(NCC)n1`, the call in assay [1], in assay [2], in assay [3], in assay [4], in [5] and in assay [6] was inactive. The molecule was classed as inactive in assay [7], in assay [8], in [9] and in assay [10].

Regarding `COC(=O)C(C)Oc1ccc(Oc2ccc(Cl)cc2Cl)cc1` (centres undefined), the outcome in assay [1], in [2], in assay [3], in assay [4], in [5] and in assay [6] was inactive. Besides, the molecule was called inactive in assay [7], in assay [8], in [9] and in assay [10].

On to `COC(=O)c1ccccc1C(=O)OC`, for which the call in assay [1], in assay [2], in assay [3], in [4], in assay [5] and in [6] was inactive. Also, the call in assay [7], in assay [8], in assay [9] and in assay [10] was inactive.

With `COP(=S)(OC)Oc1nc(Cl)c(Cl)cc1Cl`, the AC50 in [1] was 151 µM (active). Besides, the call in [2], in assay [3], in [4], in assay [5], in [6] and in [7] was inactive. Besides, the call in assay [8], in [9] and in assay [10] was inactive.

In the case of `CCNc1nc(Cl)nc(NC(C)C)n1`, the result in assay [1], in assay [2], in [3], in [4], in assay [5] and in assay [6] was inactive. Further, the call in [7], in [8], in assay [9] and in assay [10] was inactive.

Take `CCCN(CCC)c1c([N+](=O)[O-])cc(S(N)(=O)=O)cc1[N+](=O)[O-]`: the half-maximal activity concentration (AC50) is 38.6 µM (active) and 39.2 µM (active) and 46.7 µM (active) in assay [1]; 128 µM (active) and 34.6 µM (active) in assay [2]; 34 µM (active) and 82.3 µM (active) in [4]; 31.7 µM (active) and 35.9 µM (active) in assay [6]; 54.4 µM (active) in assay [7]; 116 µM (active) in assay [8]. For the same molecule, the AC50 in assay [10] is 94.8 µM (active). Moreover, the outcome in assay [1], in assay [2], in [3], in assay [4], in assay [5] and in assay [6] was inactive. For the same molecule, the call in assay [7], in assay [8] and in assay [10] was inactive.

Values taken from PubChem BioAssay (EPA / NIEHS).
